Pf growth 96h = P. falciparum growth inhibition at 96 hours | P. falciparum luciferase reporter growth, 96 h | Potency, µM (doses to about 28.7 µM), for the others: top-dose activity change, negative = inhibition, usual class: inhibitors | 320,000 tested, 6.9% active | AID 504834; also: potency is read from the fitted curve at half-maximal effect; % is scaled to controls: 0 for no effect and ±100 for the full control effect
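Two-generation exposure (96 h) targets delayed-death phenotype. Reporter parasites carrying integrated firefly luciferase, in red cells at 2% hematocrit and 0.05% parasitemia final, kept at 37 C, 5% CO2; luminescence loss indicates inhibition.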
CHX counter = affects cycloheximide protein synthesis inhibition readout, counter-screen; cell reporter, cycloheximide protein synthesis inhibition counterscreen; max response, %; 300,000 tested, 12% active; in the data active = max response mostly above about 13%, no sharp cut-off; inactive = mostly below about 14%; also: read at 38.3 µM for the half of the compounds with a filed dose; 0% is about no effect
Shiga toxin inh = Shiga toxin inhibition; Vero cells, Shiga toxin protein synthesis inhibition reporter; inhibition, % at 38.7 µM; 290,000 tested, 9.2% active; in the data active = inhibition mostly above about 28%, no sharp cut-off; inactive = mostly below about 43%; also: 0% is about no effect
Pf growth 48h = inhibits P. falciparum growth in the first generation, 48 h; P. falciparum luciferase growth in erythrocytes, 48 h; Potency, µM (highest dose often 28.7 µM), without a hit: at the highest dose activity change, negative = inhibition, usual class: inhibitors; 310,000 tested, 5.9% active; also: potency is read from the fitted curve at half-maximal effect; % is scaled to controls: 0 for no effect and ±100 for the full control effect
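Erythrocytes infected with P. falciparum carrying an integrated firefly luciferase reporter (2% hematocrit, 0.1% parasitemia final) were exposed to compounds in RPMI 1640 with 0.5% Albumax at 37 C, 5% CO2. Growth inhibition was scored as reduced luminescence.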
* hit, by the source's call; i = inactive; ? = inconclusive; . = no result shown; [ ] = another dose, or the depositor's remark. Sampled rows, rich in hits. Any-hit rate of the full collection: about 21%. Unless noted, calls follow the shape of the dose curve; as a rule, active = well fitted inhibition curve with a large enough effect; inconclusive = small, poorly fitted or top-dose-only effect, or another doubt; inactive = no such curve, though single readings can be large or run the other way.

SMILES | Pf growth 96h | CHX counter | Shiga toxin inh | Pf growth 48h
COc1ccccc1-n1c(SCC(=O)NC2CCS(=O)(=O)C2)nc2cc([N+](=O)[O-])ccc21 (stereo not given) | ? | -3 | -5 | ?
COc1ccc(CCn2c(SCC(=O)Nc3cc(C)on3)nc3ccccc3c2=O)cc1OC | 0% | -4 | 16 | 46%
CCCCCCCn1c(C)nnc1-c1cnn(C)c1N | 42% | 6 | -5 | i
C=CCOc1c(CNc2cccc(C(=O)O)c2)cccc1OCC | 2% | 13 | 13 | 49%
CCCN(Cc1ccccc1)C(=S)Nc1ccc(OCC)cc1 | 42% | 19* | 25 | 19%
CC(Sc1nc2ccccc2[nH]1)C(=O)NC1CCCCC1C (stereo not given) | ? | -1 | -11 | ?
CC1CCCCN1C(=O)CSc1nnc(-c2ccco2)o1 (stereo not given) | 5.2µM* | 37* | 108* | 123%
c1ccc(Nc2nnc(-c3cccc4ccccc34)o2)cc1 | 144% | 36* | 54* | 91%
COc1cccc(C2SCC(=O)N2c2ccc(Br)cc2)c1OC (stereo not given) | 0% | -3 | -3 | -19%
CCOC(=O)CCN(c1ccccc1)S(=O)(=O)c1ccc(-c2ccc(=O)[nH]n2)s1 | ? | -5 | -12 | -20%
CCOc1ccccc1NC(=O)COc1coc(CN2CCCc3ccccc32)cc1=O | ? | . | . | 13µM*
Cc1ccc(N(Cc2ccccc2)C(=O)c2cc(S(=O)(=O)N3CCOCC3)ccc2C)cc1 | ? | . | . | 10µM*
CNc1nc(Cl)nc(NC(C)(C)C)n1 | 36% | 1 | -3 | 10%
Cc1oc(-c2cccc(Cl)c2)nc1CN1CCCC(C(=O)NCCCN2CCOCC2)C1 (stereo not given) | 67% | -1 | -7 | 12µM*
CCCc1nn(C)c(C(=O)Nc2ccc3ccccc3c2)c1Cl | 112% | 49* | 54* | 67%
COc1cccc(C(=O)C[n+]2ccccc2/C=N/O)c1 | -21% | 13 | 0 | 0%
CSc1nc(=S)c2[nH]c(=S)[nH]c2[nH]1 | 17% | -3 | -6 | -28%
COc1ccccc1CNC(=O)c1[nH]c(C)c(C(C)=O)c1C | ? | 17 | 20 | -39%
COc1ccc(C(CNC(=O)C(Cc2ccccc2)NC(N)=O)N(C)C)cc1 (stereo not given) | -3% | 7 | 38 | .
CCOc1ccc(NCc2cccn2-c2nnc(N3CCC(C(=O)NCCCN4CCCCC4)CC3)s2)cc1 | ? | 17* | 23* | -20%
COC(=O)C(CO)Nc1ncnc2onc(-c3ccc(F)cc3)c12 (stereo not given) | ? | -3 | 2 | .
CCOc1ccccc1NC(=O)c1ccc2[nH]c(C)c(C)c2c1 | ? | 42* | 43* | 15µM*
COc1ccc(S(=O)(=O)N2CCCCC2)cc1NC(=O)c1ccco1 | ? | 1 | -5 | -19%
CCCN(S(=O)(=O)c1ccc(OCC)cc1)S(=O)(=O)c1cccs1 | ? | 28* | 37* | 10µM*
COc1ccc(C(=O)Nc2ccc(Nc3ccccc3)cc2)cc1OC | ? | 7 | . | ?
SMILES | Pf growth 96h | CHX counter | Shiga toxin inh | Pf growth 48h
N/C(=N\OC(=O)Cc1ccc(-c2ccccc2)cc1)c1cccc([N+](=O)[O-])c1 | 38% | -2 | -19 | 31%
CS(=O)(=O)Nc1cccc(C(=O)OCCCOc2ccc(F)cc2)c1 | -22% | -2 | -3 | -7%
CC1CCCN(C(=O)c2cc(S(=O)(=O)N3CCCCC3)c[nH]2)C1 (stereo not given) | 4% | 1 | -10 | 3%
CC(=O)N1CCN(c2ccc(NC(=O)c3cccc([N+](=O)[O-])c3)cc2)CC1 | ? | -3 | 37 | ?
O=C(Nc1ccccc1)c1cnc2ccccc2n1 | 135% | 40* | 60* | 203%
CCCCN(C(=O)Cn1nnc2ccccc21)C(C(=O)NCCOC)c1cccs1 (stereo not given) | 25% | -3 | -3 | -4%
Cc1ccc(Nc2cc(C)nc3ccc(C)cc23)cc1 | 0.042µM* | 3 | -9 | -105%
O=c1c2ccccc2nc(SCc2nc(-c3ccccc3)no2)n1-c1ccc(F)cc1 | 29% | 10 | -20 | ?
COc1cc(CNCC(O)c2ccccc2)ccc1OCc1ccc(Cl)nc1 (stereo not given) | 3.7µM* | 17* | 30 | .
Nc1nonc1NC(=O)NN=C1CCCCC1 | -3% | 1 | 44 | 4%
Cc1nc(C)c(C(=O)Nc2cccc(C)c2C)s1 | ? | 11 | 19 | 54%
Fc1ccc(C2CCCN2Cc2nc(Cc3ccccc3F)no2)cc1 (stereo not given) | ? | 13* | 19 | ?
CC(C)CCN1C(=O)c2ccc(C(=O)NCC3CCCO3)cc2C1=O (stereo not given) | 4.1µM* | -1 | -1 | 2%
CCOC(=O)c1cn(-c2c(C)n(C)n(-c3ccccc3)c2=O)c2c(F)c(F)c(F)cc2c1=O | 5% | -4 | -6 | -5%
CCOc1ccc(NC(=O)c2ccc3c(c2)OCCO3)cc1S(=O)(=O)N(CC)CC | 13µM* | . | . | 13µM*
Cc1nc(Nc2ncc(C(=O)Nc3c(C)cccc3Cl)s2)cc(N2CCN(CCO)CC2)n1 | 7.6µM* | . | . | 9.5µM*
CC[n+]1c(/C=C2/C=C(C)CC(C)(C)C2)sc2ccc(OC)cc21 | 36% | 17 | 43 | 0.37µM*
CCN(CC)S(=O)(=O)c1ccc(NS(=O)(=O)c2cccs2)cc1 | -17% | -8 | 6 | 9%
CCOC(=O)COc1ccc(S(=O)(=O)Nc2ccc3c(c2)OCCO3)cc1 | . | 18* | 16 | 22%
Cc1nn(C(C)C(=O)NC2CCCCC2)c(=O)c2nn(-c3ccccc3)c(C)c12 (stereo not given) | 12µM* | 12 | -3 | -3%
CSc1ccc(CNc2ncc(-c3cccc([N+](=O)[O-])c3)n2C)cc1 | -8% | -3 | -7 | 0%
O=C(NCc1ccc2c(c1)OCO2)c1cccs1 | 54% | -5 | -5 | 22%
CC(C)(C)C(=O)NC(NC(=O)C(C)(C)C)c1ccc([N+](=O)[O-])cc1 | -12% | -6 | 1 | -2%
CCCCNC(=O)NCc1cnn(C)c1C | -102% | -5 | -10 | -70%
COc1cc2c3nnc(-c4ccc(F)cc4)c-3cn(Cc3ccc(C)cc3)c2cc1OC | 0.37µM* | -1 | 3 | 0.33µM*
SMILES | Pf growth 96h | CHX counter | Shiga toxin inh | Pf growth 48h
CCN1CCN(C(=O)c2cc3c(OC)c(OC)c(OC)cc3[nH]2)CC1 | -4% | -2 | -3 | .
Fc1cccc(CN2CCN(Cc3nc(CCc4ccccc4)no3)CC2)c1 | 10µM* | -2 | -5 | 35%
CN(C)/C=N/c1sc2c(c1C#N)CCCCC2 | 85% | 56* | 20* | 95%
Cc1cc(C)c2cc(CN(CCO)C(c3nnnn3Cc3ccc(F)cc3)C(C)C)c(=O)[nH]c2c1 (stereo not given) | 12µM* | -1 | -17 | ?
Cc1ccc(OCC(=O)N/N=C\c2ccncc2)c(C)c1 | 26% | -4 | -12 | 1%
COc1ccc(/C=C2/C(=O)N(c3c(F)c(F)c(F)c(F)c3F)N=C2C)cc1 | ? | 20* | . | 7%
CC(=O)Nc1ccc(S(=O)(=O)NNC(=O)c2cccc([N+](=O)[O-])c2)cc1 | 4% | -6 | -7 | 6%
Cc1ccc(C)c(Nc2c([N+](=O)[O-])cc(C(=O)N3CC(=O)Nc4ccccc43)cc2[N+](=O)[O-])c1 | 13µM* | -3 | -22 | ?
CS(=O)(=O)N1CCN(c2ccc(NC(=O)c3ccccc3)cc2)CC1 | 13% | 37* | 82* | 131%
